uPA generation: cell surface uPA generation inhibition. cell surface uPA generation assay, qHTS. Potency, µM (top dose mostly 38.3 µM), for inactives: at the highest dose activity change, negative = inhibition, hits mostly inhibitors. 0.31% of 330,000 active. AID 540303; active means well fitted inhibition curve with a large enough effect; inconclusive means small, poorly fitted or top-dose-only effect; inactive means no such curve, though single readings can be large or run the other way; tested in mouse RAW 264.7 cells; further: potency means the concentration at half of the fitted maximal effect; on the % scale 0 is the no-effect control and ±100 the full control effect; nearly all actives have a fitted effect of over 55% in size
MCF10A rerep: induces DNA re-replication in MCF 10a normal breast cells; MCF 10A DNA re-replication, Hoechst nuclear intensity, 48 h; Potency, µM (highest dose often 46.1 µM), for the others: at the top dose activity, positive = re-replication, most hits filed as activators; 2.9% of 350,000 active; further: potency means the concentration at half of the fitted maximal effect; % of control where 0% means no effect; nearly all actives have a fitted effect of over 50% in size
Giardia kill: kills Giardia lamblia; 0.15% of 340,000 active; activity change, % at 7.66 µM, hits read low; Giardia lamblia trophozoite viability; in the data active means activity change below about -80%; inconclusive means between about -30% and that limit;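 further: parasites exposed to compound for two days anaerobically before the ATP read; on the % scale 0 is the no-effect control and ±100 the full control effect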
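Luminescence from cellular ATP indicates surviving trophozoites (100 cells/well) following 48 hrs anaerobic compound treatment at 37 deg C; signal develops 15-30 min at room temperature.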
SW480 rerep: induces DNA re-replication in SW480 colon adenocarcinoma cells; Potency, µM (series often up to 46.1 µM), inactives show at the highest dose re-replication activation, hits mostly activators; SW480 DNA re-replication, Hoechst DNA content imaging, 48 h; 1.8% of 340,000 active; further: potency means the concentration at half of the fitted maximal effect; % of control where 0% means no effect; nearly all actives have a fitted effect of over 55% in size
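Per well, 250 cells were exposed to pinned compound for 48 hr. Nuclear DNA was visualised with Hoechst (40 min, 37 C) and total object intensity recorded by fluorescence scanning.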
The depositor's hits bear a star; ? = inconclusive; / = no result shown. A selection: hits, their analogues and other compounds. The true share with any hit is near 4.3%. Unless noted, the call rests on the fitted dose curve; in most records, active means well fitted activation curve with a large enough effect; inconclusive means small, poorly fitted or top-dose-only effect; inactive means no such curve, though single readings can be large or run the other way.

SMILES	uPA generation	MCF10A rerep	Giardia kill	SW480 rerep
O=C(Nc1ccc(Oc2ccccc2)nc1)C1CCCCN1Cc1ccco1 (configuration not stated)	?	1.8µM*	51	2.9µM*
COC(=O)c1cc(COc2ccc3oc(C)c(C(=O)OC)c3c2)c(C)o1	?	15µM*	9	18µM*
O=c1cc(-c2ccccc2)[nH]c2cc(Cl)ccc12	0.045µM*	1.6µM*	?	0.73µM*
Oc1ccc(Br)cc1-c1cc(-c2ccccc2)n[nH]1	2%	?	-12	?
CCCN(CCC)CCCNC(=O)c1cc2c(-c3ccc(OC)c(OC)c3)nn(C)c2s1	-12%	18µM*	-8	?
COC(=O)c1c(C)[nH]c(-c2csc(N)n2)c1C	-9%	?	-10	15µM*
CCN(CC)S(=O)(=O)c1cccc(C(=O)NCC2(N3CCOCC3)CCCCC2)c1	-12%	3%	11	-10%
COc1ccccc1-n1cnc(N)c1C(C)=O	10%	-10%	-11	11%
COc1ccc(-c2noc(C)c2-c2ccc3ccccc3n2)c(O)c1	-4%	?	1	4.6µM*
Cc1cccc(N2CCN(Cc3ccc([N+](=O)[O-])o3)CC2)c1C	2%	-3%	-86*	?
N=C1C(c2ccccc2)=C(O)CN1c1ccccc1	-4%	-4%	15	-7%
O=C1C=CC(=O)N1c1ccccn1	0%	-24%	-8	0%
CCC1CSC(Nc2ccc(C(=O)/C=C/c3ccc(Br)cc3)cc2)=N1 (configuration not stated)	-18%	16µM*	-8	?
Cc1cc(C)nc(Nc2ccccc2Cl)n1	-1%	?	-1	-1%
CSC(=NS(=O)(=O)c1ccc(N)cc1)NS(=O)(=O)c1cccs1	4%	-15%	-10	-7%
COc1ccc(C(=O)Oc2c(C)occc2=O)cc1OC	-11%	0%	18	-2%
O=S(=O)(c1cccs1)N1CCN(c2nc(-c3cccs3)nc3ccccc23)CC1	/	/	3	/
O=C(N/N=C\c1c(O)ccc2ccccc12)c1ccc(O)cc1	?	-1%	6	?
CC(=O)Nc1cccc(NC(=O)C(=O)NCC(c2ccco2)N2CCc3ccccc32)c1 (configuration not stated)	0%	20%	-6	-2%
CCN1CCN(c2ccc(NC(=O)c3cc4ccccc4cc3OC)cc2C)CC1	11µM*	?	10	?
CC(=C/c1ccccc1)/C=N/NC(=O)c1ccc2nc[nH]c2c1	0%	?	-18	-1%
O=c1cc(-c2ccccc2)nc2c(-c3ccccc3)c(C(F)(F)F)[nH]n12	0%	8.2µM*	-14	?
Cc1ccc(-c2csc3ncnc(N4CCN(Cc5ccccc5)CC4)c23)cc1	5%	?	-1	2%
CCOC(=O)C(=O)Nc1nc(-c2ccccc2)c(-c2ccccc2)o1	1%	17%	-7	0%
CCN1CCN(c2ccc(S(=O)(=O)N3CCCCC3)cc2NC(=O)COc2ccccc2)CC1	-6%	10%	-24	10%
SMILES	uPA generation	MCF10A rerep	Giardia kill	SW480 rerep
CCCn1c(=N)c(C#N)cc2c(=O)n3ccccc3nc21	-8%	225%	29	?
CCOC(=O)c1c(N)sc(C(=O)Nc2ccccc2)c1C	7.9µM*	-6%	?	-1%
CCCCc1cc(C(=O)Cc2ccccn2)c(O)cc1O	4%	17%	-19	-31%
CC(C)(C)c1ccc(C(=O)CCCN2CCC(OC(c3ccccc3)c3ccccc3)CC2)cc1	/	12µM*	/	-3%
Cc1cc(C)cc(OCC(O)CN2CCN(Cc3ccc4c(c3)OCO4)CC2)c1 (configuration not stated)	0%	16µM*	9	9%
COc1cccc(/C=N\NC(C)=O)c1OC/C=C/c1ccccc1	1%	25%	-9	?
Cc1noc(C)c1COc1ccc(C(=O)NCCc2ccccn2)cc1	-10%	3.3µM*	-25	5%
COc1cc(OCc2ccccc2)c(C(=O)/C=C/c2ccc3c(c2)OCO3)c(OC)c1OC	-14%	15µM*	-10	?
O=C(CCCCCn1c(=S)[nH]c2ccc(N3CCOCC3)cc2c1=O)NCc1ccc(Cl)cc1	2%	6.5µM*	-3	?
Oc1ccc2ccccc2c1CNc1ccccc1	1%	?	-2	?
OC(CNCc1ccccc1Cl)COc1ccc(F)cc1 (configuration not stated)	2%	9%	-28	-5%
COc1ccc(C(=O)NNC(=O)C(=O)Nc2ccc(C)cc2)cc1	0%	-3%	8	-6%
COc1ccc(S(=O)(=O)N2CCc3ccccc32)cc1C(=O)Nc1ccc(C(N)=O)cc1	14µM*	23µM*	6	6%
CC1Sc2ccc(C(=O)NCc3ccccn3)cc2NC1=O (configuration not stated)	3.2µM*	?	0	-6%
CCOc1ccc(-c2cnc3n2CCC3)cc1	-9%	9%	7	9.2µM*
Cc1cnc(NC(=O)CSc2ccc(Cl)cc2)s1	5%	5%	19	-1%
CCN(c1ccccc1)c1nc(N)nc(C#N)n1	/	/	-4	/
COc1ccc(S(=O)(=O)N2CCCCC2)cc1NC(=O)CCCOc1ccc(C)cc1	-5%	?	-1	7%
COc1ccc(-c2cc(C(=O)Nc3cc(S(N)(=O)=O)ccc3C)c3ccccc3n2)cc1OC	-6%	7%	16	-19%
CC#Cc1cc2c(cc1O)CCC1C2CCC2(C)C(O)CCC12 (configuration not stated)	-7%	8.2µM*	13	9.2µM*
COc1ccc(C(=O)N[C@H](C(=O)Nc2nc3ccccc3[nH]2)C(C)C)cc1	-5%	?	-4	9.2µM*
CCOc1ccc(C(CCc2ccccc2)NC(=O)c2ccccc2OC)cc1OCC (configuration not stated)	/	21µM*	-2	?
Fc1ccc(Nc2nc(NCc3ccco3)nc3nccnc23)cc1	/	/	12	/
CN(C)CCCN(C(=O)c1ccc([N+](=O)[O-])o1)c1nc2cc3c(cc2s1)OCO3	?	4%	?	12µM*
CCN(CC)c1ccc(NC(=O)c2cccc(F)c2)c(C)c1	-13%	?	15	18µM*
COc1ccccc1Nc1c2c(nc3ccccc13)CCC2	-18%	12µM*	-5	15µM*
NS(=O)(=O)c1cccc(NC(=O)COC(=O)CCC(=O)c2cccs2)c1	3%	-4%	2	-9%
Cn1c(=O)c2[nH]c(C=Cc3ccc4c(c3)OCO4)nc2n(C)c1=O	1%	0%	33	-5%
CSc1ccccc1C(=O)N1CCN(c2cccc(Cl)c2)CC1	-26%	?	-6	23µM*

Assay outcomes deposited in PubChem BioAssay by National Center for Advancing Translational Sciences (NCATS).
